Experimental data reported in PubChem BioAssay AID1460 (National Center for Advancing Translational Sciences (NCATS), 2008).
Where “and” joins values, the source holds several entries; their conditions need not be identical. Equal entries are not always repeated. Out of some 270,000 compounds screened, about 5,800 (2.1%) were called active. Not shown: some 16% with an inconclusive outcome. The call rests on the fitted dose curve; in most records, active means well fitted inhibition curve with a large enough effect; inconclusive means small, poorly fitted or top-dose-only effect; inactive means flat fitted curve, though single readings scatter. Shown is part of a subset that was picked to be rich in actives. Where a call stands in place of a potency, no number is given.

molecular target: Microtubule-associated protein tau (Homo sapiens) (UniProt P10636); test: qHTS for Inhibitors of Tau Fibril Formation, Thioflavin T Binding; settings: recombinant tau K18 P301L (four-repeat tau fragment), heparin-induced fibrillization, ThT fluorescence; series mostly up to 57.4 µM; further: nearly all actives have a fitted effect of over 55% in size
Text: NIH Molecular Libraries Probe Production Network [MLPCN]
NIH Chemical Genomics Center [NCGC]
Assay Provider: Carlo Ballatore, University of Pennsylvania
The microtubule-associated protein tau is an abundant protein in the axons of neurons that stabilizes microtubules. With its ability to modulate microtubule dynamics, tau contributes directly or indirectly, to key structural and regulatory cellular functions. Particularly important is the influence tau exerts on axonal transport, which allows signaling molecules, trophic factors and other essential cellular constituents to travel along the axons. Under pathological conditions, tau becomes sequestered into insoluble aggregates called neurofibrillary tangles. This phenomenon is believed to have pathological consequences by promoting axonal transport deficits that ultimately lead to synaptic dysfunction and neuronal loss. To identify inhibitors of tau aggregation, a heparin-induced tau fibril formation assay was used that employed a recombinantly expressed fragment of tau, K18 (Q242-E372), bearing a P301L mutation (Gustke et al. 1994; Hong et al. 1998). This assay monitors tau fibrillization by Thioflavin T (ThT) fluorescence.
Gustke, N., B. Trinczek, et al. (1994). "Domains of tau protein and interactions with microtubules." Biochemistry 33(32): 9511-22.
Hong, M., V. Zhukareva, et al. (1998).
Li, W. and V. M. Lee (2006).
von Bergen, M., S. Barghorn, et al. (2001). "Mutations of tau protein in frontotemporal dementia promote aggregation of paired helical filaments by enhancing local beta-structure." J Biol Chem 276(51): 48165-74.
NCGC Assay Protocol Summary:
For screening, 2 uL/well human K18 P301L (15 uM unlabeled and 0.24 uM Alexa 594-labeled tau, final concentrations) in reagent buffer (100 mM sodium acetate pH 7) was dispensed into black solid 1536-well plates (Grenier) using a solenoid-based dispenser. Following transfer of 23 nL compound or DMSO vehicle by a pin tool, 2 uL/well heparin (20 uM final concentration) in reagent buffer was added and the plate centrifuged 15 s at 1000 RPM. Plates were incubated 6 hr at 37 C and then 1 uL/well ThT (30 uM final concentration) was added. After a 1 hr ambient incubation, the plates were read by an Envision (Perkin Elmer) to monitor ThT fluorescence (450/8 nm excitation and 510/23 nm emission).
Keywords: NIH Roadmap, MLPCN, MLI, MLSMR, NCGC, qHTS, tau, tauopathies, Alzheimer's disease, fibril, neurodegeneration, aggregation
Potency means the concentration at half of the fitted maximal effect.

Microtubule-associated protein tau (Homo sapiens), sequence (P10636 561-689 P618L limits assumed): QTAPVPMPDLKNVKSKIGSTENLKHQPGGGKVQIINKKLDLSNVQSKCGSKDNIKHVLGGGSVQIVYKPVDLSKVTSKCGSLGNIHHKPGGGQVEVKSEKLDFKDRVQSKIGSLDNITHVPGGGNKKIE

Row | Compound | Potency
1 | c1cc2c(cc1CCNC1CCCCCC1)OCO2 | inactive
2 | O=C(COc1ccc2ccccc2c1)N1CCN(Cc2ccncc2)CC1 | inactive
3 | CCCN(C/C=C/I)C1CCc2ccc(O)cc2C1 (stereo not given) | inactive
4 | CCC(=NCCc1ccccc1)c1c(O)n(C2CCCCC2)c(=O)[nH]c1=O | inactive
5 | C[C@@]12CCC3C(CC[C@@H]4CC(O)CC[C@@]34C)C1CCC2O (stereo not given in full) | inactive
6 | COc1c(O)ccc2c1-c1c3c(cc4c1C(C2)N(C)CC4)OCO3 (stereo not given) | inactive
7 | Cc1ccc2c(c1)=C/C(=C\c1c(O)[nH]c(=O)[nH]c1=O)C(=O)N=2 | inactive
8 | C=CCN1CCC2(C)c3cc(O)ccc3CC1[C@@H]2C (stereo not given in full) | inactive
9 | CC[C@]1(O)C(=O)OCc2c1cc1n(c2=O)Cc2cc3ccccc3nc2-1 | inactive
10 | COc1ccccc1N=C1SCCCN1C | inactive
11 | Cc1nc2ccccn2c1P(=S)(N1CCCCC1)N1CCCCC1 | inactive
12 | CCOC(=O)C(O)(c1ccc(NC(=O)c2ccco2)c(OC)c1)C(F)(F)F (stereo not given) | inactive
13 | Cc1cccc(N2C(=O)NC(=O)/C(=C\c3cnn(-c4ccccc4)c3)C2=O)c1 | inactive
14 | O=C(OCC1O[C@@H](OC(=O)c2cc(O)c(O)c(O)c2)[C@@H](OC(=O)c2cc(O)c(O)c(O)c2)[C@@H](OC(=O)c2cc(O)c(O)c(O)c2)[C@@H]1OC(=O)c1cc(O)c(O)c(O)c1)c1cc(O)c(O)c(O)c1 (stereo not given in full) | 11.2 µM (active)
15 | CC(=O)c1c(O)c(C)c(O)c(Cc2c(O)c3c(c(C(=O)/C=C\c4ccccc4)c2O)OC(C)(C)C=C3)c1O | 15.8 µM (active)
16 | O=C(c1cc2nc(-c3ccccc3)cc(-c3ccccc3)n2n1)N1CCC2(CC1)OCCO2 | inactive
17 | C1CC[C@H]([C@@]23C[C@H](C[C@H]4CCCN[C@H]42)[C@@H]2CCCCN2C3)NC1 | inactive
18 | Cc1ccc(CN2CCCC(C(=O)c3ccc4c(c3)OCO4)C2)cc1C (stereo not given) | inactive
19 | CN1C2CC3CC1C(O3)C2O (stereo not given) | inactive
20 | CCCCC/C=C\C/C=C\C/C=C\C=C\[C@H](CCCC(=O)O)OO | inactive
21 | CN1CCN(Cc2ccc(OC(F)(F)F)cc2)CC1 | inactive
22 | O=C1NC(=O)N(c2ccccc2)C(=O)/C1=C/c1ccc([N+](=O)[O-])s1 | 14.1 µM (active)

Row | Compound | Potency
23 | CCCCC/C=C\C/C=C\C/C=C\C/C=C\CCCCCC(=O)NCCO | inactive
24 | CCCCCCCCCCCCn1ccc(=N)cc1 | inactive
25 | C[N+]1(C)CCOC(O)(c2ccc(-c3ccc(C4(O)C[N+](C)(C)CCO4)cc3)cc2)C1 (stereo not given) | inactive
26 | CCC(=NCc1ccco1)c1c(O)n(Cc2ccccc2)c(=O)[nH]c1=O | inactive
27 | Cc1ccc(Cn2nnnc2CN2CCC(n3nnc4ccccc43)CC2)cc1 | inactive
28 | O=C(NC(c1ccc(Cl)cc1)P(=O)(Oc1ccccc1)Oc1ccccc1)OCc1ccccc1 (stereo not given) | inactive
29 | Cc1ccc(-n2c(/C=C/c3cccc(C(F)(F)F)c3)nc3ccccc3c2=O)cc1 | inactive
30 | CCC(C)n1c(O)c(/C=N/Nc2nc3c(c(=O)n(C)c(=O)n3C)n2C)c(=O)[nH]c1=S (stereo not given) | 11.2 µM (active)
31 | N[C@@H](Cc1c[nH]c2ccccc12)c1nnc(SCc2c(F)cccc2Cl)o1 | inactive
32 | CCCCN1C2CCC1CC(OC(c1ccc(F)cc1)c1ccc(F)cc1)C2 (stereo not given) | inactive
33 | O=C1NC(=O)C(CCc2ccccn2)(Cc2cccc(Cl)c2Cl)C(=O)N1c1ccc(Br)cc1 (stereo not given) | inactive
34 | c1ccc(C2NCc3ccccc3-n3cccc32)cc1 (stereo not given) | inactive
35 | CCCCC(=O)N/N=C/c1c(O)n(CC)c(=S)n(CC)c1=O | inactive
36 | CCC1(C)CC(CCNCc2ccc(N(C)C)cc2)(c2ccc(F)cc2)CCO1 (stereo not given) | inactive
37 | COc1cc(OC)cc(C2(C#N)CCN(C)CC2)c1 | inactive
38 | CC/C(=N\NC(=O)c1ccccc1O)c1c(O)n(Cc2ccccc2)c(=O)[nH]c1=O | 22.4 µM (active)
39 | CN(C)c1nc(N(C)C)nc(N(C#N)CCCl)n1 | inactive
40 | COc1ccccc1N=Nc1c(O)[nH]c(=S)[nH]c1=O | 12.6 µM (active)
41 | CO[C@@H]1C[C@@H](C[C@H]2CC[C@H](C)[C@@H]([C@@H](C)C(=O)O)O2)O[C@]2(O[C@](C)([C@H]3CC[C@@](C)(C4OC([C@H]5O[C@@](O)(CO)[C@H](C)C[C@@H]5C)C[C@@H]4C)O3)C[C@H]2C)[C@@H]1C (stereo not given in full) | inactive
42 | CC1(C)Cc2c(C#N)c(N3CCNCC3)nc(-c3ccco3)c2CS1 | inactive
43 | CCOc1cccc(=NC2CCCCC2)c2c(C)[nH]c(C)c12 | 8.91 µM (active)
44 | c1ccc2sc(SNC3CCCCC3)nc2c1 | inactive

Row | Compound | Potency
45 | Cc1cccc2c3c(ccc12)C1=C(C(=O)C3=O)C(C)CO1 (stereo not given) | 7.94 µM (active)
46 | CCOC(=O)C1(CCc2ccccc2)CCN(Cc2ccco2)CC1 | inactive
47 | CCOCCc1c(O)[nH]c(=S)[nH]c1=O | inactive
48 | Cn1c(O)c(C=Nc2ccc3c(c2)CCC3)c(=O)n(C)c1=O | inactive
49 | CC[C@@H]1CN2CC[C@@H]1C[C@H]2[C@H](O)c1ccnc2ccc(OC)cc12 | inactive
50 | COc1ccccc1-c1[se]c2ccccc2c1I | inactive
51 | Cc1nn(Cc2ccccc2Cl)c(Cl)c1C(=O)OC(C(=O)NC(N)=O)C(C)C (stereo not given) | inactive
52 | CC[N+](C)(CC)CCC[n+]1c(-c2ccccc2)c2cc(N)ccc2c2ccc(N)cc21 | 1.26 µM (active)
53 | Cc1ccc(Cn2c(C)c3cnn(CC(=O)N4CCC5(CC4)OCCO5)c(=O)c3c2C)cc1 | inactive
54 | N#CC(C#N)=Cc1cc(O)c(O)c([N+](=O)[O-])c1 | 10 µM (active) and 17.8 µM (active)
55 | C=CCSSCC=C | inactive
56 | CCN(CC)CCOC(=O)c1cc2cc(COC)ccc2o1 | inactive
57 | CCN1CC2C3CCC(C)(O3)C2C1 (stereo not given) | inactive
58 | O=C(O)C1C2CCC(O2)C1C(=O)O (stereo not given) | inactive
59 | CC(=O)c1c(O)c(C)c(O)c(Cc2c(O)c3c(c(C(=O)/C=C/c4ccccc4)c2O)OC(C)(C)C=C3)c1O | 15.8 µM (active) and 17.8 µM (active) and 12.6 µM (active)
60 | COC(=O)N(c1ccc(OC)cc1)P1(=S)OCCC(C)O1 (stereo not given) | 28.2 µM (active)
61 | CN(C)CC1CCCCC1OC(=O)c1ccc(Cl)c(Cl)c1 (stereo not given) | inactive
62 | N#Cc1c(Cl)c(Cl)c(Cl)c(C#N)c1Cl | 2.24 µM (active)
63 | N[C@H](C(=O)O)c1cc(=O)[nH]o1 | inactive
64 | CN1[C@@H]2CC[C@H]1CC(OC(=O)c1cc(Cl)cc(Cl)c1)C2 (stereo not given in full) | inactive
65 | CC(=O)Oc1ccccc1C(=O)Nc1ncc([N+](=O)[O-])s1 | 11.2 µM (active)
66 | COc1ccc2[nH]cc(CCNCc3ccc(Br)cc3)c2c1 | inactive

Row | Compound | Potency
67 | CC1=CC(=O)C2=C(C)C[C@H](O)[C@H]3[C@H](C)C(=O)O[C@@H]3C12 (stereo not given in full) | inactive
68 | Cc1ncsc1CCCl | inactive
69 | CC1=CC(=Cc2sc3ccccc3[n+]2C)C=C(C)O1 | 15.8 µM (active)
70 | COc1cccc(N2C(=O)NC(=O)/C(=C\c3ccc([N+](=O)[O-])s3)C2=O)c1 | 14.1 µM (active)
71 | Cc1nnc(NC(=O)c2cccn(Cc3cccc(F)c3)c2=O)s1 | inactive
72 | COC1CC(OC2CC[C@@]3(C=O)C4CC[C@]5(C)C(C6=CC(=O)OC6)CC[C@@]5(O)C4CC[C@]3(O)C2)OC(C)C1O (stereo not given in full) | inactive
73 | C=CCN1CCC23c4c5ccc(O)c4O[C@H]2C(=O)CC[C@@]3(O)C1C5 (stereo not given in full) | inactive
74 | NCCc1c[nH]c2ccc(O)cc12 | inactive
75 | CC(C)(C)c1ccc(CN2C(=O)CN=C(c3ccccc3)c3ccccc32)cc1 | inactive
76 | CC(C)Oc1cccc(C(=O)C2CCCN(C3CCOCC3)C2)c1 (stereo not given) | inactive
77 | CCCCCCCCc1[se]c2ccccc2c1Br | inactive
78 | CC1=C(C(=O)Nc2ccccc2)SCCO1 | inactive
79 | CCN(CC)c1ccc([N+](=O)[O-])c2cccnc12 | 11.2 µM (active)
80 | COc1cccc(-c2nc3ccc(N4CCN(C)CC4)cc3[nH]2)c1 | inactive
81 | Cc1ccc(NC(=O)N(Cc2ccc3c(c2)OCO3)C2CCN(Cc3ccccc3)CC2)cc1F | inactive
82 | CN(C)[C@@H]1C(=O)C(C(N)=O)=C(O)[C@@]2(O)C(=O)C3=C(O)c4c(O)cccc4[C@@](C)(O)C3CC12 (stereo not given in full) | inactive
83 | O=C(OCCN1CCOCC1)C1(c2ccccc2)CCCC1 | inactive
84 | O=c1oc2ccccc2c(O)c1C(c1ccccc1O)c1c(O)c2ccccc2oc1=O | inactive
85 | COC(=O)c1ccc2[se]c(CC3CCCCC3)c(I)c2c1 | inactive
